Mtb FBA inh: Mtb FBA enzyme inhibitors, primary screen, biochemical, fluorescence, strain H37Rv; 2.3% of 360,000 active; purified M. tuberculosis FBA, fluorescence read-out; inhibition, % at 1 µM;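 also: 0% = vehicle and 100% = reference inhibitor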
RecA splice inh: Mtb RecA intein splicing inhibitors, primary screen, biochemical, fluorescence, HTS; 0.75% of 290,000 active; inhibition, % (concentration not given with the values); cell-free RecA intein splicing; Protein RecA (Mycobacterium tuberculosis (strain ATCC 25618 / H37Rv)), P9WHJ3; in the data active = inhibition above about 30%; inconclusive = no clear call, values can overlap the other calls;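 also: 0% = vehicle wells and 100% = reference inhibitor control wells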
GDH-TPI counter-1: GDH-TPI coupling enzyme inhibitors, primary screen, artefact control for M. tuberculosis FBA inhibitor project, biochemical, absorbance, full deck | GDH-TPI coupled enzyme counterscreen, NADH absorbance | inhibition, % at 4.8 µM | 1.2% of 360,000 active; in the data active = inhibition above about 30%;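 also: 0% = DMSO wells and 100% = wells lacking the enzyme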
Mtb bLac sens: beta-lactam sensitization of Mtb H37Rv, H37Rv | 0.27% of 330,000 active | inhibition, % at 25 µM | M. tuberculosis H37Rv growth with meropenem, percent inhibition; call rule not given here;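 also: growth measured after seven days incubation then overnight dye step; 0% = bacteria only wells and 100% = bacteria with antibiotic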
Rv3671c protease: Rv3671c serine protease inhibitors, primary screen, biochemical, fluorescence polarization, M. tuberculosis H37Rv. P9WHR9. inhibition, % at 5.96 µM. 0.048% of 320,000 active; in the data active = inhibition above about 38%;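 also: extracellular domain of Rv3671c used as enzyme; 0% = enzyme with DMSO and 100% = no enzyme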
Mtb UGM inh: M. tuberculosis UGM enzyme inhibitors, primary screen, biochemical, fluorescence polarization, single point; UDP-galactopyranose mutase (Mycobacterium tuberculosis (strain ATCC 25618 / H37Rv)), …; purified UGM, fluorescence polarization probe displacement; inhibition, % at 10 µM; 0.06% of 320,000 active; AID 504406, 2011; in the data active = inhibition above about 10%, passing the limit was not always enough; inconclusive = no clear call, values can overlap the other calls
Mtb FBA confirm: M. tuberculosis aldolase blockers, biochemical, fluorescence, strain H37Rv, confirmation. shares compounds with Mtb FBA inh. purified M. tuberculosis FBA, fluorescence read-out. inhibition, % at 1 µM. 78% of 5,600 active. AID 651616, 2012;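 also: 0% = vehicle wells and 100% = reference inhibitor wells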
GDH-TPI counter-2: GDH-TPI coupling enzyme inhibitors, artefact control for M. tuberculosis FBA inhibitor project, biochemical, fluorescence, high throughput; shares compounds with Mtb FBA inh; GDH-TPI coupled enzyme counterscreen; inhibition, % at 1 µM; 81% of 5,600 active; AID 652141, 2013; in the data active = inhibition above about 10%
Numbers without * were called inactive; i = inactive; ? = inconclusive; . = no result given; + = active, no number. A selection: hits, their analogues and other compounds. The true share with any hit is near 4%. Rule as the data show it, unless noted: active = inhibition above about 27%; inactive = the rest.

SMILES	Mtb FBA inh	RecA splice inh	GDH-TPI counter-1	Mtb bLac sens	Rv3671c protease	Mtb UGM inh	Mtb FBA confirm	GDH-TPI counter-2
COCCCNC(=O)c1cc(-c2cccnc2)nc2ccccc12	4	0	11	-1	7	-1	.	.
CCN(c1cccc(C)c1)S(=O)(=O)c1ccc2c(c1)N(C(C)=O)CCS2	0	4	-4	-9	-7	0	.	.
Cc1nc(N/N=C/c2cccc(F)c2)cc(N2CCOCC2)n1	0	.	25	3	0	-2	.	.
COc1ccc(-c2cc(=O)oc3cc(OC(C)C(=O)O)ccc23)cc1 (stereo unspecified)	4	-2	7	4	-4	-2	.	.
N#C/C(=C\c1ccc(Cl)cc1Cl)c1n[nH]c(Cn2cncn2)n1	36*	6	21	5	0	-1	+	165*
CCN(CC(=O)NCc1cccs1)C(=O)/C=C/c1cc(OC)ccc1OC	37*	.	21	-3	7	.	155*	115*
CC(=O)N=C1SC2CS(=O)(=O)CC2N1c1ccc(-c2nc3ccc(C)cc3s2)cc1 (stereo unspecified)	.	0	.	17	-30	3	.	.
CCCc1nnc2n1N=C(c1ccc(OC)c(OC)c1)CS2	-2	7	17	6	-9	1	.	.
Cc1nnc(NC(=O)COc2ccc3c(C)cc(=O)oc3c2)s1	40*	1	10	-8	2	3	192*	144*
COc1ccc(C(=O)/C=C/Nc2ccc([N+](=O)[O-])cc2C)cc1OC	88*	-11	13	3	0	3	83*	75*
COc1ccc2c(CN(Cc3ccccc3)Cc3ccccc3)cc(=O)oc2c1	7	.	.	.	.	.	.	.
COC(=O)C1=CN(Cc2ccc(F)cc2)C=C(C(=O)OC)C1c1ccc(O)c(OC)c1	6	-2	14	0	.	0	.	.
CCS(=O)(=O)Nc1c(C(=O)O)[nH]c2ccccc12	46*	1	-3	3	8	0	76*	63*
Cc1cc(O)c(C(C)C)cc1N=Cc1ccc([N+](=O)[O-])cc1	-2	.	10	.	.	.	.	.
COCCn1cc(C(=O)NCCCN2CCC(C)CC2)c2c3ccccc3n(C)c2c1=O	28*	.	12	-6	5	0	+	+
COc1cc(Cn2c(N)c(C#N)c3nc4ccccc4nc32)cc(OC)c1	109*	-8	17	-5	-6	1	+	173*
O=C(NCC(=O)N1CCCCCCC1)c1ccc(Cl)c(Cl)c1	2	.	0	.	.	.	.	.
CCC(C)n1c(=N)c(C#N)cc2c(=O)n3cccc(C)c3nc21 (stereo unspecified)	20	i	1	1	0	2	.	.
C/C=C(/C)C(=O)O[C@@H]1[C@H](OC(C)=O)c2c(ccc3ccc(=O)oc23)OC1(C)C	32*	1	32*	-3	-3	1	115*	88*
CCOC(=O)CCc1c(C)c2ccc(OC(C)C(=O)OCC)c(C)c2oc1=O (stereo unspecified)	51*	.	21	99	-9	1	55*	44*
Cc1oc2ccccc2c1-c1cn2c(n1)SCC2	102*	0	5	-6	-7	1	52*	41*
